Over roughly 33,000 sequences, “e-score” has its median near -0.038; the highest 2% begin near 0.33. The sample holds the highest values, similar sequences and a random draw of the others, so the mix is not that of the screen.
biological target: T1, GST-Rok-C97-191 (Bacillus subtilis subsp. subtilis str. …, UniProt O34857 97-191); test: protein binding microarray; Rok is a gene silencer of Bacillus subtilis; high values mean tight binding; settings: protein: recombinant; tags: GST (pTH5325, pDEST15-Magic modified); dsDNA, one strand shown
T1 sequence: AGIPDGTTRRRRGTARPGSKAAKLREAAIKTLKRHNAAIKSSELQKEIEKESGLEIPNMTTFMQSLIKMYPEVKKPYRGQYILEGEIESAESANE
In short: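 Each has a 25-mer constant primer and a 35-mer variable part from a de Bruijn sequence of order 10, covering every non-palindromic 8-mer at least 32 times (palindromic 16). Preference for each 8-mer is given as a rank-based, unitless enrichment score (E-score). Its range runs from 0.5 (most favored) to −0.5 (most disfavored).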

Row | Sequence | binding signal [E-score]
1 | AATATATG | 0.337
2 | CTTTATAC | 0.227
3 | AGTAAAAA | 0.341
4 | CATGGAAA | 0.0212
5 | AGAGAAAG | 0.159
6 | CCTGGTTA | 0.0123
7 | ACTAGTAC | 0.393
8 | TAACTCCA | 0.0761
9 | ATCTACGA | 0.333
10 | ATAGTAGA | 0.355
11 | CATTATAC | 0.177
12 | CCCGAAAC | -0.179
13 | CAGCCCTG | -0.157
14 | CAATTTAC | 0.357
15 | ATATGTAG | 0.386
16 | CACATCTA | 0.151
17 | AATGTACA | 0.34
18 | GCCATTGA | -0.0503
19 | TGCCTGAA | -0.0885
20 | ACAACTAT | 0.321
21 | CGGAATTC | 0.0787
22 | ATTTGTAC | 0.333
23 | AATTACAA | 0.251
24 | AGTAACTG | 0.124
25 | GAATCTAA | 0.188

Row | Sequence | binding signal [E-score]
26 | AGACATTA | 0.0762
27 | ATAATGTC | 0.112
28 | ACAAGGGC | -0.198
29 | CATATAGC | 0.127
30 | ATAGTAAT | 0.396
31 | GAGGTAGC | -0.122
32 | GAAGCTAC | 0.309
33 | CTTCTACC | 0.348
34 | CTAATTAC | 0.382
35 | GGTATAAA | 0.352
36 | ACACTAGA | 0.179
37 | CAATATTC | 0.186
38 | AAAACTGT | 0.0809
39 | GCTAGTAC | 0.184
40 | ACCTACCT | 0.154
41 | CGAAACTC | 0.0357
42 | GAAGTATA | 0.164
43 | AGGACCGG | -0.171
44 | ATCAAAAT | 0.231
45 | AAATAGAT | 0.343
46 | GCAGGGGA | -0.184
47 | GACTAGCA | 0.101
48 | AGTAAATA | 0.425
49 | AGCGCTCA | 0.00935
50 | ACTGAAGT | 0.155

Row | Sequence | binding signal [E-score]
51 | GTCACAAA | 0.0798
52 | CACAGGTA | -0.0357
53 | AATGTCGC | 0.0115
54 | CCTAATTC | 0.115
55 | AAATACTA | 0.434
56 | AGGTAAAT | 0.247
57 | CCGACGTA | -0.0042
58 | GATATCAA | 0.158
59 | AGAAAACA | 0.0817
60 | GAACATAA | 0.144
61 | GGATATAA | 0.3
62 | AATGGTAT | 0.328
63 | AACTAGAA | 0.363
64 | GAAATTGC | 0.239
65 | AGCGTAAG | -0.0539
66 | AACATATT | 0.24
67 | AACGTCGC | 0.0434
68 | GATACTAC | 0.313
69 | ACGACCTA | 0.00188
70 | GGCTATCA | -0.0497
71 | ATTTAATG | 0.105
72 | CTGCGCCC | -0.144
73 | AAAACTGC | -0.0367
74 | AGCCCGCT | -0.168
75 | TAACGGTA | 0.278

Row | Sequence | binding signal [E-score]
76 | GTAAACTA | 0.364
77 | CTTAATAC | 0.0879
78 | AGCGCAAG | -0.0906
79 | ACTACTAG | 0.361
80 | CTTACCAA | 0.0678
81 | AGCTCGTA | 0.00298
82 | CAAATTTA | 0.31
83 | TATTTACA | 0.235
84 | GTAATATA | 0.335
85 | AACTACCG | 0.41
86 | ATATATTA | 0.447
87 | GGCTTGAA | -0.105
88 | GGGTAATA | 0.272
89 | TCGATCAA | 0.27
90 | ACTACCCA | 0.332
91 | GATCTATA | 0.305
92 | CGTAATAG | 0.247
93 | AAAAGTGG | 0.0303
94 | ACATATAG | 0.206
95 | CGTAGATA | 0.21
96 | ATGTAAAG | 0.164
97 | AGTGATGA | 0.024
98 | ATGTAAAT | 0.373
99 | AATCAGAC | -0.0483
100 | AAATGTAT | 0.27

Row | Sequence | binding signal [E-score]
101 | GTATTAAA | 0.158
102 | GGTCCCAA | -0.183
103 | AACTAGTT | 0.439
104 | CTAACTAC | 0.348
105 | ACCAGTAT | 0.196
106 | AACTACTA | 0.465
107 | AACCAAAA | 0.0375
108 | ATATTACA | 0.304
109 | CCAACTCG | -0.0471
110 | ATAATAAT | 0.31
111 | AAAGTTTG | -0.0186
112 | CCGTAGCA | 0.075
113 | AGATAGAC | 0.0495
114 | AAGGTAGA | 0.246
115 | GCTATCGA | 0.102
116 | CGTAGCTA | 0.289
117 | ATGACCCA | -0.129
118 | GACCTTGC | -0.129
119 | AAGTAGTA | 0.358
120 | ACATATGG | 0.132
121 | AGTATCGA | 0.174
122 | AATTTTAG | 0.259
123 | ATACTGCA | 0.287
124 | GAACAGAC | -0.0366
125 | TCGGGCCA | -0.12

Row | Sequence | binding signal [E-score]
126 | CTAGTAGC | 0.251
127 | ACCGGTAG | 0.335
128 | CTGAACGC | -0.149
129 | CATCCAAC | -0.0608
130 | ACCTCTTA | 0.191
131 | ACATATTA | 0.304
132 | TAGTAATA | 0.403
133 | CGAGAAGA | -0.0403
134 | CGATATTA | 0.286
135 | CTACCTAC | 0.376
136 | ATACACAT | 0.214
137 | GTTAGATA | 0.321
138 | AATAAATA | 0.258
139 | GGTAGGTA | 0.331
140 | CCATGTAC | 0.185
141 | AAGTAATA | 0.29
142 | ATTAGATC | 0.0978
143 | AAGGTAGC | 0.158
144 | TGAGAAAA | 0.154
145 | ACACTAGT | 0.257
146 | ATACTAGA | 0.305
147 | ATGTATTA | 0.301
148 | AGTAACTC | 0.0388
149 | ACTAGTAT | 0.409
150 | AAAACCGA | 0.0507

Row | Sequence | binding signal [E-score]
151 | TACACATA | 0.203
152 | AAACTAGA | 0.354
153 | AGCTATTA | 0.315
154 | ATACGACC | 0.00262
155 | TCCTACCA | 0.273
156 | GAACGTTC | 0.053
157 | CGAGTCCG | -0.192
158 | GTAACCAA | 0.000641
159 | AATGTAAA | 0.329
160 | GTACTGTA | 0.219
161 | ATTTATAC | 0.348
162 | TAGATAAA | 0.292
163 | ACGTATAA | 0.268
164 | AGTAGTAA | 0.404
165 | ATAATTCG | 0.213
166 | ATTGTATA | 0.317
167 | ATTAGTAA | 0.303
168 | AAATGTAA | 0.349
169 | CCAGTACA | 0.0219
170 | GATAGAGC | -0.0336
171 | CCTAGTAA | 0.145
172 | CAAATCTG | -0.15
173 | GATATGGA | 0.0314

From article PMC6212790, “How bacterial xenogeneic silencer rok distinguishes foreign from self DNA in its resident genome”
